Measurements as given in PubChem BioAssay (NCI).
Compounds without any hit were thinned out: in the full panel of roughly 79,000, 15% have a hit. Cut-off read from the data, not from the text of the source: active = growth inhibition above about 70%; inactive = the rest.

Assays:
[1] = NCI Yeast Anticancer Drug Screen. Data for the rad50 strain (AID 155);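 note: 0% = growth of vehicle-only cultures of the same strain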; settings: S. cerevisiae rad50 strain growth inhibition; at 50.0 µM; stronger effect = higher value
Procedure, shortened: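 Inhibition values express reduced yeast growth in compound-treated cultures relative to vehicle-treated controls.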

[2] = NCI Yeast Anticancer Drug Screen. Data for the mec2-1 strain (AID 157); settings: S. cerevisiae mec2-1 strain, at 50.0 µM, stronger effect = higher value
Procedure, shortened: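 Mutant yeast (mec2-1) grown with compound; growth inhibition relative to vehicle control reported.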

[3] = NCI Yeast Anticancer Drug Screen. Data for the cln2 rad14 strain (AID 165);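 note: 0% = growth equal to vehicle treated cultures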; settings: S. cerevisiae cln2 rad14 strain, at 50.0 µM, stronger effect = higher value
Procedure, shortened: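 Readout is yeast growth inhibition versus vehicle-treated controls, using a strain with cln2 and rad14 alterations exposed to compound.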

[4] = NCI Yeast Anticancer Drug Screen. Data for the bub3 strain (AID 167); settings: S. cerevisiae bub3 mutant strain, at 50.0 µM, stronger effect = higher value
Procedure, shortened: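 Steps: expose the mutant yeast strain to compound; grow alongside vehicle-treated cultures; measure growth; express inhibition against the vehicle cultures.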

[5] = NCI Yeast Anticancer Drug Screen. Data for the mlh1 rad18 strain (AID 175); settings: S. cerevisiae mlh1 rad18 strain growth inhibition; at 50.0 µM; stronger effect = higher value
Procedure, shortened: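 Genetically defined yeast (DNA repair-deficient) exposed to compounds; growth inhibition determined relative to vehicle.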

Measured: growth inhibition

CN(C)CCSc1n[nH]c(=O)[nH]c1=O
inactive: [1] 2.4% | [2] -6.35% | [3] -23.4% | [4] -16.1% | [5] -3.45%

CC(=O)OCCSSCCOC(C)=O
inactive: [1] -4.9% | [2] -26.4% | [3] 6.55% | [4] -1.9% | [5] -3.75%

C=C(c1ccccc1)c1cccc2ccccc12
inactive: [1] -2.45% | [2] 3.45% | [3] 19.9% | [4] -11.7% | [5] 6.55%

C=CCCCCCCCCC(=O)Nc1cc2c3c(c1)CCCN3CCC2
inactive: [1] 6.95% | [2] 8.75% | [3] -13.8% | [4] 10.6% | [5] 20.9%

OCCCCN1CCCCC1
inactive: [1] -1% | [2] -1.95% | [3] 2.5% | [4] -0.85% | [5] -5.05%

CCCCCCCC(CCCCCCC)(C(=O)OCC)C(=O)OCC
inactive: [1] 7.1% | [2] -1.65% | [3] -37.5% | [4] 0.25% | [5] 0.9%

CC(=O)Nc1ccc(S(=O)(=O)N/N=C(\C)c2csc3ccccc23)cc1
inactive: [1] -2.7% | [2] -5.25% | [3] -16.1% | [4] -4.05% | [5] 0.15%

Cc1ccc(CC2CC(=O)c3ccccc3C2=O)cc1 (stereo not given)
inactive: [1] -7.6% | [2] 2.95% | [3] -13.9% | [4] 3.65% | [5] -16.4%

CCCc1cc(=O)n(CCCc2ccccc2)c(=O)[nH]1
inactive: [1] -3.85% | [2] 1.25% | [3] -7.75% | [4] 15.2% | [5] 18.4%

O=C(Nc1ccc(S(=O)(=O)NC2CCCCC2)cc1)OC(c1ccccc1)c1ccccc1
inactive: [1] 21.6% | [2] -0.75% | [3] 13.8% | [4] -6.15% | [5] 1.45%

CC1C(OC(=O)CCl)CCC2C1(C)CCC1C2(C)CCC2(C)C3CC(C)(C)CCC3(C)CCC12C (stereo not given)
inactive: [1] -13.2% | [2] 1% | [3] -12.2% | [4] 2.15% | [5] -10.2%

CN(C)CCOC(=S)S
inactive: [1] 1.85% | [2] -0.4% | [3] 1.5% | [4] 10.3% | [5] -1%

CCCN1CN(C(C(=O)N[C@@H]2C(=O)N3C(C(=O)O)=C(C)CSC23)c2ccc(O)cc2)CSC1=S (stereo not given in full)
inactive: [1] 11.8% | [2] 7.15% | [3] -25.8% | [4] -23.6% | [5] 34.4%

Cc1nc(C(=O)O)c2ccccc2n1
inactive: [1] -2.8% | [2] 2.45% | [3] 3.6% | [4] -9.65% | [5] 4.6%

C/C(=N/NC(N)=S)c1ccc2ccccc2c1
inactive: [1] 17.4% | [2] 17.1% | [3] 17.2% | [4] 28.9% | [5] 29.4%

C=CC(C)(C)c1c2c(c(O)c3c(=O)c4ccc(O)c(O)c4oc13)C=CC(C)(C)O2
inactive: [1] -12.2% | [2] -12% | [3] -5.2% | [4] -7.7% | [5] -4.05%

O=C(O)c1c(Br)c(Br)c(Br)c(Br)c1C(=O)Nc1ccc(Cl)c(Cl)c1
inactive: [1] -1.05% | [2] 5.15% | [3] -11.1% | [4] 0% | [5] -21%

CN1C(=O)N(c2ccccc2)C2(CCN(CC3COc4ccccc4O3)CC2)C1=O (stereo not given)
inactive: [1] 4.05% | [2] -4.45% | [3] 4.7% | [4] -6.9% | [5] 8.75%

CC(=O)OC(C(=O)Nc1ncccn1)c1ccccc1 (stereo not given)
inactive: [1] -4.7% | [2] -2.8% | [3] 11.4% | [4] 4.5% | [5] -10.9%

CC(=O)NNc1nc(C)c(C(=O)NNC(=O)C(=O)Nc2c(C)cccc2C(C)(C)C)s1
inactive: [1] 26.6% | [2] 20.2% | [3] 32.5% | [4] 24.9% | [5] 20.9%

C=CC1(C)C(C)=C(C)C(C)=C1C
inactive: [1] 11.1% | [2] -4.2% | [3] 18% | [4] -2% | [5] 9.4%

O=C(Nc1ccc(C2=NCCN2)cc1)c1cncc(C(=O)Nc2ccc(C3=NCCN3)cc2)c1
inactive: [1] 5.2% | [2] 22.6% | [3] 50% | [4] 8.95% | [5] 45.6%

CC(C)/C(=N\N=C(\c1ccccc1)C(C)C)c1ccccc1
inactive: [1] -2.6% | [2] 25.5% | [3] -7.7% | [4] 16.3% | [5] 18.1%
